Screens as filed in PubChem.
GC-A act – GC-A stimulated cGMP production enhancers – HEK293 GC-A cells, cGMP TR-FRET, EC30 ANP, primary screen; AID 1671463, 2021; 0% at EC30 ANP, 100% saturating ANP; activation, % at 10 µM; 0.14% of 370,000 active; in the data active = activation above about 40%
NPR2 activator – human GC-B receptor activators, primary screen, HEK293 GC-B cells, cGMP TR-FRET, EC30 CNP; 0.11% of 370,000 active; activation, % at 10 µM; 0% at EC30 CNP, 100% saturating CNP; Atrial natriuretic peptide receptor 2 (Homo sapiens), P20594; AID 1920062, 2024;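 active = activation at 10 µM reaching about 35% in either raw or pattern-adjusted values, limit read from the data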
Granule exo inh – LAMP-1 surface exposure blockers, TALL-104 cells – cell-based, flow cytometry, MLPCN library, primary screen; inhibition, % at 10 µM; TALL-104 LAMP-1 surface exposure; cells stimulated with thapsigargin and PMA; 0.66% of 360,000 active;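 active = inhibition above about 55%, limit read from the data; inconclusive = no clear call, values can overlap the other calls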
Myeloid diff 2 – induction of myeloid progenitor differentiation, primary screen, cell-based, flow cytometry, MLPCN library; ER-HoxA9 myeloid progenitors, lysozyme-GFP differentiation; calls only at 10 µM; 1% of 360,000 active; AID 624256, 2012;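 active = normalized GFP-positive differentiation at or above the plate's own cutoff, the solvent-only control mean plus 3 SD; inconclusive = no clear call, values can overlap the other calls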;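 note: cells exposed to compound for four days before flow analysis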
Active calls of the source: *; i = inactive; ? = inconclusive; . = not tested or not shown; + = active, no number. Only some compounds are listed: those with a hit (about 1.8% of all), similar ones and a draw of the others.

SMILES | GC-A act | NPR2 activator | Granule exo inh | Myeloid diff 2
COc1ccc(OC)c(Nc2nc(N)nc(CCl)n2)c1 | 0 | -2 | 31 | i
COc1ccccc1-n1c(SCC(=O)Nc2cccc(C)c2)nc2c(c1=O)SCC2 | -5 | 4 | 15 | +
CCOc1ccc(N(CC(=O)NCCc2ccccc2)C(=O)CCC(=O)Nc2cc(C)ccn2)cc1 | -8 | -3 | 20 | +
CNC(=O)/C(C#N)=C/c1c(N(Cc2ccccc2)Cc2ccccc2)nc2c(C)cccn2c1=O | -6 | -1 | 2 | i
O=C(OCC#CCSc1nnc(-c2cccc3ccccc23)o1)C1CCCC1 | -2 | -5 | . | .
N#Cc1ccc(NC(=O)COC(=O)C2Cc3ccccc3CN2C(=O)c2ccccc2)cc1 (centres undefined) | -9 | -4 | -3 | +
COC(=O)C1CN(Cc2ccc(OC)cc2)CCS(=O)(=O)N1Cc1cn(Cc2ccc(OC)cc2)nn1 (centres undefined) | 1 | 5 | . | .
Brc1ccc(C2Nc3cccc4cccc(c34)N2)cc1 | 2 | -5 | 20 | +
O=C(/C=C/c1cc[n+](CC(=O)c2ccc3cccc4c3c2CC4)cc1)c1ccc2cccc3c2c1CC3 | . | . | 70* | +
CN(C)CCCN1C(=O)c2cccc3c(Br)ccc(c23)C1=O | -12 | -9 | 0 | i
CCS(=O)(=O)c1ncc(Cl)c(C(=O)Nc2ccc(C)cc2)n1 | 37 | 4 | -21 | .
COc1ccc2[nH]c(C)c(CCN(Cc3cccs3)C(=S)Nc3ccc(F)cc3)c2c1 | . | . | -3 | +
O=C1S/C(=C/c2ccc(N3CCOCC3)o2)C(=O)N1Cc1c(F)cccc1Cl | 13 | 20 | 106* | +
NSc1nc(N)c2nc(-c3ccccc3)c(-c3ccccc3)nc2n1 | -44 | -19 | 6 | i
CN(C)Cc1c(C(=O)N/N=C/c2ccccc2OCc2c(F)cccc2Cl)nnn1-c1nonc1N | -3 | 7 | 95* | ?
C[C@H](CO)N1C[C@H](C)[C@@H](CN(C)C(=O)Nc2ccc(C(F)(F)F)cc2)Oc2c(NS(=O)(=O)c3cn(C)cn3)cccc2C1=O | 1 | 6 | 4 | i
Cc1ccc(C)c(S(=O)(=O)Nc2cc(SCC(=O)O)c(O)c3ccccc23)c1 | . | . | 78* | .
Cc1ccc(C)c(Oc2cc(F)nc(N)n2)c1 | 3 | 5 | -2 | +
C=CCN1C(=O)C(C)(C)N(C(C)=O)c2ccccc21 | -1 | -3 | -2 | i
O=C(COc1cccc(Cl)c1)Nc1cc(S(=O)(=O)N2CCOCC2)ccc1N1CCOCC1 | -2 | 9 | 3 | +
O=C(NCc1ccco1)c1cccc2c1C(=O)c1ccc(N3CCC(Cc4ccccc4)CC3)cc1S2(=O)=O | . | . | -1 | i
COC(=O)[C@]12C[C@H](CC(=O)NCc3cccc(C(F)(F)F)c3)C(=O)N(Cc3ccccc3)C1=C[C@H](C(C)(C)C)O[C@@H]2C | -7 | -5 | . | .
O=C(c1cccs1)c1no[n+]([O-])c1C(=O)c1cccs1 | . | . | 82* | i
CC(=O)Nc1ccc(OCC(O)Cn2c3ccccc3c3ccccc32)c(C)c1 (centres undefined) | -1 | -5 | 3 | i
CC1(C)C(O)=C(c2nc3ccccc3[nH]2)C(=N)N1c1ccccc1 | 5 | 4 | 0 | +
SMILES | GC-A act | NPR2 activator | Granule exo inh | Myeloid diff 2
O=C(NCC1CCN(C(=O)C(=O)c2cc3ccccc3o2)CC1)c1ccc2c(c1)OCO2 | 1 | -2 | . | .
Nc1ccc(-c2c3ccc(=O)cc-3oc3cc(O)ccc23)c(C(=O)O)c1 | . | . | -7 | +
Oc1ccc(C[C@H]2CN([C@@H](Cc3ccccc3)CN3CCCC3CN3C(=S)NC[C@@H]3Cc3ccccc3)C(=S)N2CC2CCCCC2)cc1 (some centres undefined) | -1 | 8 | 28 | i
O=C1CSC(=Nc2ccccc2)N1 | -4 | 6 | -3 | i
O=S1(=O)CC2SC(=S)N(c3ccccc3)C2C1 (centres undefined) | 5 | -8 | 4 | i
NC1=NS(=O)(=O)Nc2ccccc21 | 3 | 0 | . | .
CCc1cc(/C(Cc2ccc3ccccc3n2)=N\O)c(O)cc1O | -3 | -8 | -1 | i
Clc1ccc(-c2cc(-c3nnc4n3CCCCC4)c3ccccc3n2)cc1 | 0 | 0 | 0 | +
COc1ccc(-c2csc3nc(-c4ccccc4OC)oc(=O)c23)cc1 | 42* | 6 | 3 | i
